According to PubChem BioAssay AID1159580 (chemical genetic matrix, 2015):
“And” between values parts separate entries of the source, which are not always exact repeats. Identical values can stand only once. The whole screen tested about 5,500 compounds, of which about 2,000 (36%) were called active. Not shown: some 18% with an inconclusive outcome. Rule as the data show it: active = normalized growth mostly below about 0.91 (no sharp cut-off); inconclusive = no clear call, values can overlap the other calls; inactive = mostly above about 0.92. This is one part of the list.

Assay: chemical genetic growth profiling, strain panel (AID 1159580);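 also: tested at 20 µM; growth read once vehicle control cultures reached saturation at 30 °C; 1 = growth at the plate median or of vehicle wells; lower values mean less growth of the strain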
Conditions: S. cerevisiae deletion strains, growth OD

Measured: normalized growth

CCc1cc(C(N)=S)ccn1
inactive: locus YAL021C, strain ccr4, stronger effect = lower value 1 | locus YAL026C, strain drs2, stronger effect = lower value 1 | locus YAL030W, strain snc1, stronger effect = lower value 0.994 | locus YBL061C, strain skt5, stronger effect = lower value 1.01 | locus YBR009C, strain hhf1, stronger effect = lower value 1 | locus YBR021W, strain FUR4, stronger effect = lower value 1.06 | locus YBR023C, strain chs3, stronger effect = lower value 1.02 | locus YBR171W, strain sec66, stronger effect = lower value 1 | locus YBR229C, strain ROT2, stronger effect = lower value 0.953 | locus YBR231C, strain swc5, stronger effect = lower value 1.04 | locus YBR279W, strain paf1, stronger effect = lower value 1 | locus YCL011C, strain gbp2, stronger effect = lower value 1.01 | locus YCL016C, strain dcc1, stronger effect = lower value 1 | locus YCL061C, strain MRC1, stronger effect = lower value 1.01 | locus YCL069W, strain vba3, stronger effect = lower value 0.991 | locus YCR088W, strain abp1, stronger effect = lower value 1 | locus YDL005C, strain med2, stronger effect = lower value 1 | locus YDL035C, strain GPR1, stronger effect = lower value 1.01 | locus YDL040C, strain nat1, stronger effect = lower value 0.998 | locus YDL074C, strain BRE1, stronger effect = lower value 0.991 | locus YDL101C, strain DUN1, stronger effect = lower value 0.981 | locus YDL134C, strain PPH21, stronger effect = lower value 0.985 | locus YDL185W, strain tfp1, stronger effect = lower value 0.976 | locus YDL192W, strain arf1, stronger effect = lower value 0.981 | locus YDR001C, strain nth1, stronger effect = lower value 1 | locus YDR069C, strain doa4, stronger effect = lower value 0.978 | locus YDR101C, strain arx1, stronger effect = lower value 0.93 | locus YDR137W, strain rgp1, stronger effect = lower value 1.02 | locus YDR150W, strain NUM1, stronger effect = lower value 0.983 | locus YDR159W, strain sac3, stronger effect = lower value 0.953 | locus YDR162C, strain NBP2, stronger effect = lower value 1 | locus YDR195W, strain ref2 0.979 | locus YDR297W, strain sur2, stronger effect = lower value 1 | locus YDR318W, strain mcm21, stronger effect = lower value 1 | locus YDR334W, strain swr1, stronger effect = lower value 1.01 | locus YDR335W, strain msn5, stronger effect = lower value 0.996 | locus YDR388W, stronger effect = lower value 0.995 | locus YDR392W, strain spt3, stronger effect = lower value 0.938 | locus YDR502C, strain sam2, stronger effect = lower value 0.98 | locus YEL003W, strain gim4, stronger effect = lower value 0.998 | locus YEL037C, strain rad23, stronger effect = lower value 0.999 | locus YEL061C, strain CIN8 (second series), stronger effect = lower value 0.994 | locus YEL061C, strain CIN8, stronger effect = lower value 0.959 | locus YER015W, strain faa2, stronger effect = lower value 1.01 | locus YER016W, strain bim1, stronger effect = lower value 0.957 | locus YER110C, stronger effect = lower value 0.98 | locus YER111C, strain swi4, stronger effect = lower value 0.996 | locus YER155C, strain BEM2 (second series), stronger effect = lower value 0.943 | locus YER155C, strain BEM2, stronger effect = lower value 0.99 | locus YER167W, strain BCK2, stronger effect = lower value 0.994 | locus YFR010W, strain ubp6, stronger effect = lower value 1 | locus YGL078C, strain dbp3, stronger effect = lower value 0.986 | locus YGL086W, strain mad1, stronger effect = lower value 0.964 | locus YGL167C, strain pmr1, stronger effect = lower value 1 | locus YGL173C, strain kem1, stronger effect = lower value 0.995 | locus YGL227W, strain vid30, stronger effect = lower value 1.01 | locus YGL240W, strain doc1, stronger effect = lower value 0.978 | locus YGL248W, strain PDE1, stronger effect = lower value 0.989 | locus YGL253W, strain hxk2, stronger effect = lower value 1.01 | locus YGR135W, strain pre9, stronger effect = lower value 1.05 | locus YGR252W, strain gcn5, stronger effect = lower value 1.14 | locus YHR013C, strain ard1, stronger effect = lower value 1.05 | locus YHR027C, strain rpn1, stronger effect = lower value 1.01 | locus YHR030C, strain SLT2, stronger effect = lower value 0.997 and 1.11 | locus YHR079C, strain IRE1 (second series), stronger effect = lower value 0.993 | locus YHR079C, strain IRE1, stronger effect = lower value 1.08 | locus YHR094C, strain hxt1, stronger effect = lower value 0.987 | locus YHR129C, strain ARP1, stronger effect = lower value 0.991 | locus YHR142W, strain chs7, stronger effect = lower value 1.02 | locus YHR200W, strain rpn10, stronger effect = lower value 0.98 | locus YIL066C, strain RNR3, stronger effect = lower value 0.965 | locus YIL073C, strain SPO22, stronger effect = lower value 1.08 | locus YIL125W, strain kgd1, stronger effect = lower value 0.981 | locus YIR030C, strain dcg1, stronger effect = lower value 0.99 | locus YJL092W, strain hpr5, stronger effect = lower value 1.01 | locus YJL095W, strain BCK1 (second series), stronger effect = lower value 1 | locus YJL095W, strain BCK1, stronger effect = lower value 0.964 and 1.07 | locus YJL115W, strain asf1, stronger effect = lower value 1.01 | locus YJL129C, strain trk1, stronger effect = lower value 1.03 | locus YJL134W, strain LCB3, stronger effect = lower value 0.991 | locus YJL154C, strain vps35, stronger effect = lower value 0.995 | locus YJL164C, strain tpk1, stronger effect = lower value 1.02 | locus YJL166W, strain qcr8, stronger effect = lower value 1.04 | locus YJL168C, strain set2, stronger effect = lower value 0.991 | locus YJL187C, strain SWE1 (second series), stronger effect = lower value 0.941 | locus YJL187C, strain SWE1, stronger effect = lower value 1.01 | locus YJR043C, strain POL32, stronger effect = lower value 0.983
